The subject of the experiment is VDR:RXRa (NR concentration 270 nM, RXRa partner concentration 90 nM). Kind of experiment: PBM binding z-score (relative to random genomic background probes); higher = stronger binding; sequences stand for … in GC…GCGATTGACAGCGTAGAATGAAGG
As to the method:
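Protein-binding microarray (Agilent 4x180K custom design, double-stranded 60-nt probes: 5' GC cap, 34-nt variable region, 24-nt constant primer region; full probe sequence given). Purified or IVT nuclear receptor:RXRα heterodimers (3:1 NR:RXRα, mostly 270:90 nM) or homodimers were incubated for 1 h in PBS with 2% milk and no ligand, then detected with Alexa488 antibodies. Fluorescence from o1-orientation probes (~5 replicates averaged) was converted to z-scores against 500 random hg19 background probes. Variable regions are seed direct-repeat (DR0–DR5) sites, all their single-nucleotide variants and half-site ablations.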
The sequence TAGCCTAGGTCAGATCGGGCCAGGATACGCTATA registered a PBM binding z-score of 0.248.

As for AGAACGAGGGCACGATGAGTTGATAGCAGAGTAG, the PBM binding z-score came to 2.32.

CCTACTGGGCCATTCAGAGGTAATTGATCATATG gave a PBM binding z-score of -0.36.

As to CCGACTGGGGCAGAAAGGTTAACATACCATCCGG, the PBM binding z-score is 1.12.

The sequence CCTAGCAGACCAGGGTCACTCAAGCATTTCGCTT yielded a PBM binding z-score of 2.69.

GCATATAGGTAATACAAGGTAAAAGTCCGATTGT showed a PBM binding z-score of 0.085.

Sequence AATAGAGGGTCACTAGGCCAGAGTAGGTACGAAT returned a PBM binding z-score of 2.75.

On to GCTGCTAGGTCAGGTTGGTCAGCGAACGGGTACG, for which the PBM binding z-score was determined as 0.566.

Take TCCATTAGTTGAAGGGCAACCGACGAGTCCGTTT: the PBM binding z-score came out at 1.02.

TTACCAAGGTGAAGGTCGTTGGTCCCTCTGTAGA gave a PBM binding z-score of 0.994.

CCTAGTTGGTCAATGTCACACACGCTATAGGTAC displayed a PBM binding z-score of 0.974.

CCAGACAGGTGGGAAGGTAACTCAGCCTCGATTA yielded a PBM binding z-score of -0.285.

With TGAATGAGGTTATAAGATCATGGAACGTTGCAAA, the PBM binding z-score was determined as 1.44.

As for CCTAGAAGGCCAGGGTCACTCAAGCATTTCGCTT, the PBM binding z-score worked out at 2.94.

In turn, CCTACTGGGCCAAAGTCATTGATCAGTCAAAGCA gave a PBM binding z-score of -0.45.

In turn, CCTCGGAGGACAACAGGAGGTCAGAACTGCCAGA had a PBM binding z-score of 1.67.

As to GCTAGTTGGTCAGTAAAAGGTCACTCACCGGTCG, the PBM binding z-score was found to be 3.51.

For the sequence CCTAGCAGTCCAATCTGGGTCACTCAAGGCTTGA, the PBM binding z-score is 0.794.

In turn, CGAACTAGGGCATTGACAGGACAGTGAATAGTAA displayed a PBM binding z-score of -0.141.

ATATGTAGGTTAAGGGTCTTTCAGGTTGGTTCGC: the PBM binding z-score stood at 1.79.

GCTATTACTTGAAAGGGCAACCGAATGATTCTCG: the PBM binding z-score was found to be 0.432.

As for ATCTCTAAGTAAAGATAGTTCAGTGAATGCAAAT, the PBM binding z-score came to 0.741.

As for ATCCCAAGGTGATCGTGAGGTCGTTGATACTAAC, the PBM binding z-score stood at 2.87.

As to TAGCCTAGGTCAGATCGTGCCAGTATACGCTATA, the PBM binding z-score was found to be 0.516.

Turning to TCAGACAGGTGAAGGTAACTCATGTACGCAGTCG, the PBM binding z-score stood at 0.532.

In turn, CCAAGTTGGTCAGGAGGTCACACACCGGATATGA yielded a PBM binding z-score of 4.08.

CCTAGTTGGTCAGGAGGTCACACCCCGGATATGA displayed a PBM binding z-score of 3.82.

TCTAGCAGGCCAGAGGGTTACTCAAGAGGTACGG returned a PBM binding z-score of -0.176.

The sequence AGAATGAGGTTTCCAAAGATCAGGGAAACGCTTG had a PBM binding z-score of -0.555.

For CGGCCAAGGTCAAGGTCAGTGAAAGAGACTCGAA, the PBM binding z-score worked out at 4.68.

As for AGAACGAGGGCAATGAGTTGATATCACGGGTGGC, the PBM binding z-score came to 5.09.

As to TGTCAAAGTTCAGAGGTAACGTAAGTATCCACAC, the PBM binding z-score was 3.36.

TCTTGTAGATCAACAGGCGGTTAAGAAAGATCGA returned a PBM binding z-score of 0.345.

With CCTTACGGGTCACTGACAGGGTATAGCATTTGGA, the PBM binding z-score worked out at 3.15.

As for ACTATTAATTGAGACGAGGGCAACCGATAGGTTG, the PBM binding z-score worked out at 0.764.

Sequence TCTGGTAGATCAAAGGTTAAGAAAGCCGAAGCCT displayed a PBM binding z-score of 1.48.

The sequence AACTCTAGGTAAAAGTTCAGTGAATCCCGAGGAT yielded a PBM binding z-score of 1.11.

The sequence CGTCAAAGTTCAACTAAGGTAACGTTAAGCACGC showed a PBM binding z-score of 4.69.

On to GGTGCTAGGTCAACTGATGGTCAGCTAAAGCTCG, for which the PBM binding z-score amounted to 1.89.

As for AGTCAAAGTTCACTAGGTCACGTAAGATTCAGCT, the PBM binding z-score was found to be 5.1.
